Bioassay records from PubChem.
BJeLR viability: compounds reducing viability of BJeLR cells. BJeLR fibroblasts viability, CellTiterGlo ATP luminescence, 48 h; HRASV12, hTERT and SV40 LT/ST transformed. viability loss activity score, % (no concentration beside the values). actives 0.64% (n = 30,000); in the data active = viability loss activity score above about 50%; inconclusive = no clear call, values can overlap the other calls; inactive = below about 35%;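 also: higher score means fewer live cells and less ATP luminescence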
Hedgehog inh: blocks Sonic Hedgehog signaling; actives 2.1% (n = 22,000); Shh-LIGHT2 Gli-luciferase reporter, 30 h; inhibition, % (no concentration beside the values);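 active = mean inhibition across valid replicates above about 65%, limit read from the data; inconclusive = mean under the limit, yet half or more replicates past it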;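 also: pathway switched on by Shh-conditioned medium diluted 1 in 25 in low serum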
MITF inh: inhibitors of MITF; TRPM1 promoter luciferase, luminescence, 24 h; actives 0.28% (n = 37,000); inhibition, % (test concentration not listed); in the data active = inhibition above about 85%; inconclusive = no clear call, values can overlap the other calls; inactive = below about 68%;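 also: human melanocyte line stably carrying TRPM1 promoter luciferase reporter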
* = called active by the depositor; ? = inconclusive; / = no result shown. Only a selection was taken, and hits are over-represented in it overall.

SMILES	BJeLR viability	Hedgehog inh	MITF inh
Cc1noc(C)c1S(=O)(=O)Nc1ccc2c(c1)C(=O)N([C@H](C)CO)C[C@H](C)[C@H](CN(C)C(=O)Nc1ccc(C(F)(F)F)cc1)OCCCC[C@@H](C)O2	/	99.9*	54.3
CC(C)(C)c1ccc(S(=O)(=O)CCSc2nc3c(cc2C#N)CCCC3)cc1	-1.3	/	/
COc1ccc(CNC(=O)CCn2c(=O)c3sccc3n(CC(=O)N3CCCCC3C)c2=O)cc1 (configuration not stated)	-3.9	/	/
C[C@]12CCC3c4ccc(O)cc4CCC3C1C[C@@H](O)[C@@H]2O (some centres not stated)	4.0	?	2.4
COc1ccc(/C=C2\C(=O)C3(C)CCC2C3(C)C)cc1 (configuration not stated)	-3.2	/	/
Cc1ccc(-c2n[nH]c(=S)c3ccccc23)cc1S(=O)(=O)NCc1cccnc1	6.5	/	/
C#C[C@]1(O)CC[C@H]2[C@@H]3CCc4cc(OC)ccc4[C@H]3CC[C@@]21C	6.4	-36.2	6.6
C[C@]12CCC3c4ccc(O)cc4CCC3C1CC[C@@H]2O (some centres not stated)	-3.8	73.7*	7.8
C[C@]12CC[C@@H]3c4ccc(O)cc4CC[C@H]3[C@@H]1CCC2=O	7.6	72.8*	8.5
C[C@H](CO)N1C[C@H](C)[C@@H](CN(C)S(=O)(=O)c2ccc(Cl)cc2)Oc2c(NS(=O)(=O)c3cccs3)cccc2C1=O	0.0	-8.5	4.2
Cc1noc(C)c1S(=O)(=O)Nc1ccc2c(c1)C(=O)N([C@H](C)CO)C[C@H](C)[C@@H](CN(C)C(=O)Nc1ccc(C(F)(F)F)cc1)OCCCC[C@@H](C)O2	/	11.2	24.7
Cc1nc(-c2cc(C#N)c(SCCNS(=O)(=O)c3ccc(C(C)(C)C)cc3)nc2C)cs1	-3.6	89.7*	7.1
COC(=O)C[C@H]1C(C)(C)C(=O)[C@@H]2C[C@@]3(O)C4=CC(=O)O[C@@H](c5ccoc5)[C@]4(C)CCC3[C@@]1(C)C2=O (some centres not stated)	2.8	85.5*	-50.8
O=S(=O)(c1cccc2cccnc12)N(CCc1ccccc1)Cc1ccccc1	1.6	/	/
CC1(C)C(=O)[C@@H]2C[C@@]3(O)C4=CC(=O)O[C@@H](c5ccoc5)[C@]4(C)CCC3[C@@](C)(C2=O)[C@H]1CC(=O)O (some centres not stated)	0.8	-18.2	16.6
Cc1ccc2oc(=O)c3cc(C(=O)NC(C)C)sc3c2c1	4.4	/	/
COCCN1C(=O)c2ccccc2C(C(=O)NCCCN2CCC(C)CC2)C1c1ccc(F)cc1 (configuration not stated)	2.1	/	/
COc1ccccc1-c1coc2cc(OCc3ccc(C)cc3)ccc2c1=O	-3.0	/	/
COc1cccc(CNC(=O)c2cnn3c(C)c(Cc4c(C)cc(C)cc4C)c(C)nc23)c1	-5.1	/	/
Cc1ccc(S(=O)(=O)Nc2ccc3c(c2)C(=O)N([C@H](C)CO)C[C@H](C)[C@@H](CN(C)C(=O)Nc2ccc(C(F)(F)F)cc2)OCCCC[C@@H](C)O3)cc1	/	47.4	27.4
C[C@@H]1CCCCO[C@@H](CN(C)C(=O)Nc2ccc(C(F)(F)F)cc2)[C@@H](C)CN([C@H](C)CO)C(=O)c2cc(NS(=O)(=O)c3ccc(F)cc3)ccc2O1	/	98.1*	40.5
COc1ccc(C(=O)NC(=O)c2ccccc2O)cc1OC	4.4	/	/
Cn1c(=O)c(C(=O)/C=C/C=C/c2ccccc2)c(O)c2ccccc21	-6.0	/	/
O=C(O)c1cccc(COc2ccc(CO)cc2Cl)c1	/	/	88.6*
CCC(=O)N1N=C(c2ccccc2)CC1c1ccc(N(C)C)cc1 (configuration not stated)	3.2	/	/
SMILES	BJeLR viability	Hedgehog inh	MITF inh
COc1cc(CO)cc(Cl)c1OCc1cccc(C(=O)O)c1	/	/	-61.9
O=c1c(Cc2ccccc2OCc2ccccc2)coc2ccccc12	-7.1	93.0*	16.8
CCCN1C/C(=C/c2ccc(OC)cc2)C(=O)/C(=C/c2ccc(OC)cc2)C1	70.1*	/	/
O=C(CSc1nc(-c2ccco2)cc(C(F)(F)F)n1)N(Cc1ccccc1)Cc1ccccc1	2.5	/	/
C[C@]12CCC3c4ccc(OS(=O)(=O)O)cc4CCC3C1CC[C@H]2O (some centres not stated)	-4.6	6.2	6.0
C[C@H](CO)N1C[C@H](C)[C@H](CN(C)S(=O)(=O)c2ccc(Cl)cc2)Oc2c(NS(=O)(=O)c3cccs3)cccc2C1=O	1.1	77.0*	11.6
C[C@H](CO)N1C[C@H](C)[C@H](CN(C)S(=O)(=O)c2ccc(Cl)cc2)Oc2c(NS(=O)(=O)c3ccc(F)cc3)cccc2C1=O	-1.4	69.6*	6.8
CC(=O)Oc1ccc2c(c1)CCC1C2CC[C@@]2(C)C1CC[C@@H]2OC(C)=O (some centres not stated)	2.7	66.8*	-7.8
